KB-V1 MDR tox: KB-V1 MDR subline cytotoxicity; AID 1347076; KB-V1 MDR cells viability, CellTiter-Glo, 72 h; Potency, µM (doses to about 46.1 µM), actives largely listed as cytotoxic; 400,000 tested, 3.4% active; further: nearly all actives have a fitted effect of over 60% in size
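Cytotoxicity toward P-gp-expressing KB-V1 cells was determined as loss of CellTiter-Glo luminescence after 72 h at 37 degrees C. Compounds were tested in quantitative HTS format across a concentration range, with curves fitted to normalized data.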
HT1080-NT tox: kills 2HG-producing HT-1080-NT fibrosarcoma cells. HT-1080-NT fibrosarcoma viability, CellTiter-Glo ATP luminescence, 48 h. 360,000 tested, 1.6% active. Potency, µM (doses to about 46.1 µM), for inactives: top-dose activity, negative = less viability, actives largely listed as cytotoxic. AID 686970;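 further: NT is the 2HG producing partner of a matched IDH1 knockdown line; 0% = DMSO-treated cells and -100% = media-only wells without cells; nearly all actives have a fitted effect of over 55% in size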
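HT-1080-NT fibrosarcoma cells (2HG-overproducing), 750 cells/well in RPMI with 5% FBS, dosed after 2 h and incubated 48 h at 37C. CellTiter-Glo luminescence normalized to DMSO and no-cell wells; concentration-response curves fitted and classed.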
TDP1 cell noCPT: qHTS for Inhibitors of human tyrosyl-DNA phosphodiesterase 1 (TDP1): qHTS in cells in absence of CPT; DT40 Tdp1-/- hTDP1 cells, no CPT, ATP luminescence, 48 h; 420,000 tested, 15% active; Potency, µM (top dose mostly 46.2 µM), for inactives: top-dose activity change, negative = growth inhibition, usual class: inhibitors; AID 686978, 2013; further: nearly all actives have a fitted effect of over 55% in size
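Readout: luminescence from CellTiter-Glo after 30 min in the dark at RT. Cells: DT40 Tdp1-/- with stable hTDP1, 400/well. Exposure: compounds alone, ≥48 hr, 37 °C.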
KB-3-1 tox: kills parental KB-3-1 adenocarcinoma cells. KB-3-1 viability, CellTiter-Glo ATP luminescence, 72 h. Potency, µM (top dose mostly 46.1 µM), hits mostly cytotoxic. 400,000 tested, 1.4% active; further: nearly all actives have a fitted effect of over 60% in size
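Parental KB-3-1 viability, qHTS format: 72 h compound exposure, 37 °C; CellTiter-Glo; media-only wells and DMSO plates as controls; concentration-effect fits on corrected data.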
TDP1 cell CPT: DT40-hTDP1 cell growth loss with CPT; chicken DT40 Tdp1-/-;hTDP1 cells + 20 nM CPT, ATP luminescence, 48 h; Potency, µM (series often up to 46.2 µM), for the others: top-dose activity change, negative = growth inhibition, hits mostly inhibitors; 420,000 tested, 12% active; AID 686979; further: nearly all actives have a fitted effect of over 55% in size
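Chicken DT40 Tdp1-/- cells stably complemented with human TDP1 were seeded at 400 cells/well in medium containing 20 nM camptothecin, exposed to pin-transferred compounds, and grown at 37 °C for at least 48 hr. Viability was read as ATP luminescence.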
HT1080 IDH1KD tx: toxicity to HT-1080 IDH1 knockdown cells (counter line); HT-1080 IDH1 knockdown viability, ATP luminescence, 48 h; Potency, µM (titrated, usually from 46.1 µM), for inactives: top-dose activity, negative = toxicity, usual class: cytotoxic; 360,000 tested, 2% active; AID 686971;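 further: 0% = DMSO wells and -100% = cell-free medium wells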
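In this qHTS, HT-1080 cells depleted of IDH1 are exposed for 48 h at 37 °C to compound titrations. Toxicity is scored from CellTiter-Glo luminescence, with DMSO as full viability and medium alone as none.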
An asterisk follows results filed as active; [ ] = another dose, or the depositor's remark. A selection: hits, their analogues and other compounds. The true share with any hit is near 19%. The call rests on the fitted dose curve; in most records, active means well fitted curve in the direction sought with a large enough effect; inconclusive means small, poorly fitted or top-dose-only effect, or another doubt; inactive means no such curve, though single readings can be large; an effect the other way counts as inactive or inconclusive. Unless noted, on the % scale 0 is the no-effect control and ±100 the full control effect; potency means the concentration at half of the fitted maximal effect.

How did Clc1ccc(-c2noc(-c3cccnc3NCc3ccco3)n2)cc1 do in these assays?
KB-V1 MDR tox: inactive; TDP1 cell noCPT: 4%; KB-3-1 tox: inactive; TDP1 cell CPT: 2%

What do the screens show for `Cc1cc(C=C2C(=O)CCCC2=O)c(C)n1-c1ccccc1`?
KB-V1 MDR tox: inactive; HT1080-NT tox: 5%; TDP1 cell noCPT: inconclusive; KB-3-1 tox: inactive; TDP1 cell CPT: -9%; HT1080 IDH1KD tx: 2%

Results for Cc1cccc(N2CCN(C(=O)C3CCCN(C(=O)c4cc5sccc5n4C)C3)CC2)c1C (centres undefined) ?
KB-V1 MDR tox: inactive; TDP1 cell noCPT: 23µM*; KB-3-1 tox: inactive; TDP1 cell CPT: 23µM*

How did CCCNc1ncnc2onc(C)c12 do in these assays?
KB-V1 MDR tox: inactive; HT1080-NT tox: -4%; TDP1 cell noCPT: inconclusive; KB-3-1 tox: inactive; TDP1 cell CPT: -21%; HT1080 IDH1KD tx: -5%

What do the screens show for `O=S(=O)(c1ccc(-c2n[nH]c(=S)o2)cc1)N1CCCC1`?
KB-V1 MDR tox: inactive; HT1080-NT tox: -1%; TDP1 cell noCPT: -13%; KB-3-1 tox: inactive; TDP1 cell CPT: 2%; HT1080 IDH1KD tx: -3%

Results for CNc1nnc(Sc2ncccc2[N+](=O)[O-])s1 ?
KB-V1 MDR tox: inactive; HT1080-NT tox: 19%; TDP1 cell noCPT: 16µM*; KB-3-1 tox: inactive; TDP1 cell CPT: 8.2µM*; HT1080 IDH1KD tx: -10%

What do the screens show for `O=C(Nc1ncc2c(n1)CC(c1ccccc1)CC2=O)c1ccco1` (centres undefined)?
KB-V1 MDR tox: inactive; HT1080-NT tox: -7%; TDP1 cell noCPT: -13%; KB-3-1 tox: inactive; TDP1 cell CPT: -14%; HT1080 IDH1KD tx: 5%

Results for COc1ccccc1CNc1ccc(-c2nc(-c3cccnc3)no2)cc1[N+](=O)[O-] ?
KB-V1 MDR tox: inactive; TDP1 cell noCPT: inconclusive; KB-3-1 tox: inactive; TDP1 cell CPT: inconclusive

Results for CNc1cc(-n2nc(C)cc2-c2ccccc2)ncn1 ?
KB-V1 MDR tox: inactive; HT1080-NT tox: -3%; TDP1 cell noCPT: 1%; KB-3-1 tox: inactive; TDP1 cell CPT: -18%; HT1080 IDH1KD tx: -5%

Results for CCCCC(CC)COC(=O)CC(C(=O)OCC(CC)CCCC)S(=O)(=O)O (centres undefined) ?
TDP1 cell noCPT: inconclusive; TDP1 cell CPT: -10%

What do the screens show for `CC12CCC(C(=O)N(CSC(=S)N/N=C\c3ccccc3O)C1=O)C2(C)C` (centres undefined)?
KB-V1 MDR tox: inactive; HT1080-NT tox: inconclusive; TDP1 cell noCPT: 15µM*; KB-3-1 tox: inactive; TDP1 cell CPT: inconclusive; HT1080 IDH1KD tx: inconclusive

What do the screens show for `Cc1c(C(=O)NCc2ccc(F)cc2)oc2ccc(S(=O)(=O)N3CCOCC3)cc12`?
KB-V1 MDR tox: inconclusive; HT1080-NT tox: -2%; TDP1 cell noCPT: 15µM*; KB-3-1 tox: inactive; TDP1 cell CPT: inconclusive; HT1080 IDH1KD tx: -15%

Results for CCn1c2ccccc2c2cc(NC(=O)c3cccc(OC)c3OC)ccc21 ?
KB-V1 MDR tox: inconclusive; HT1080-NT tox: -18%; TDP1 cell noCPT: 4.1µM*; KB-3-1 tox: inactive; TDP1 cell CPT: 8.2µM*; HT1080 IDH1KD tx: -23%

What do the screens show for `COc1cccc(CNC(=O)C2CCCCN2S(=O)(=O)c2ccc(F)cc2)c1` (centres undefined)?
KB-V1 MDR tox: inactive; TDP1 cell noCPT: inconclusive; KB-3-1 tox: inactive; TDP1 cell CPT: inconclusive

Results for COc1ccc2c(c1)OC/C(=C/c1cccs1)C2=O ?
KB-V1 MDR tox: inactive; HT1080-NT tox: 10%; TDP1 cell noCPT: inconclusive; KB-3-1 tox: inactive; TDP1 cell CPT: 3%; HT1080 IDH1KD tx: 8%

Results for O=C(c1cc2nc(-c3ccco3)cc(C(F)(F)F)n2n1)N1CCN(c2ccccn2)CC1 ?
KB-V1 MDR tox: inconclusive; HT1080-NT tox: -7%; TDP1 cell noCPT: 13µM*; KB-3-1 tox: inactive; TDP1 cell CPT: 26µM*; HT1080 IDH1KD tx: 3%

What do the screens show for `CCN(c1ccccc1)S(=O)(=O)c1ccc(Cl)c(NC(=O)CNC(C)c2ccccc2)c1` (centres undefined)?
KB-V1 MDR tox: 16µM*; HT1080-NT tox: -9%; TDP1 cell noCPT: inconclusive; KB-3-1 tox: inconclusive; TDP1 cell CPT: 21µM*; HT1080 IDH1KD tx: -9%

Results for C=C(C)Cn1c(C2CC(=O)N(Cc3ccccc3)C2)nc2ccccc21 (centres undefined) ?
KB-V1 MDR tox: inactive; HT1080-NT tox: -4%; TDP1 cell noCPT: inconclusive; KB-3-1 tox: inactive; TDP1 cell CPT: inconclusive; HT1080 IDH1KD tx: -7%

Results for COc1ccccc1CNc1nc(NCc2cccs2)nc2ccsc12 ?
KB-V1 MDR tox: inactive; HT1080-NT tox: inconclusive; TDP1 cell noCPT: 16µM*; KB-3-1 tox: inactive; TDP1 cell CPT: inconclusive; HT1080 IDH1KD tx: inconclusive

How did CCC(=O)Nc1cccc(NC(=S)NC(=O)c2ccc(C)cc2)c1 do in these assays?
KB-V1 MDR tox: inconclusive; HT1080-NT tox: -6%; TDP1 cell noCPT: inconclusive; KB-3-1 tox: inactive; TDP1 cell CPT: inconclusive; HT1080 IDH1KD tx: -13%

How did Cc1cccc([C@@H]2[C@@H]3C(=O)N(Cc4ccccc4)C(=O)[C@@H]3[C@]3(Cc4ccccc4)C(=O)N(c4ccccc4)C(=O)N23)c1 do in these assays?
KB-V1 MDR tox: inactive; HT1080-NT tox: 0%; TDP1 cell noCPT: -9%; KB-3-1 tox: inactive; TDP1 cell CPT: -12%; HT1080 IDH1KD tx: -2%

Results for Cc1ccc2c(c1)oc(=O)n2CC(=O)c1ccccc1 ?
KB-V1 MDR tox: inactive; HT1080-NT tox: 26%; TDP1 cell noCPT: 0%; KB-3-1 tox: inactive; TDP1 cell CPT: 6%; HT1080 IDH1KD tx: -2%

Results for O=c1cc(N2CCCC2)c2ccccc2o1 ?
KB-V1 MDR tox: inactive; HT1080-NT tox: -1%; TDP1 cell noCPT: -2%; KB-3-1 tox: inactive; TDP1 cell CPT: 9%; HT1080 IDH1KD tx: 10%

What do the screens show for `O=C(COc1ccccc1C(=O)c1cnn(-c2ccccc2)c1)Nc1ccccc1`?
KB-V1 MDR tox: inconclusive; HT1080-NT tox: inconclusive; TDP1 cell noCPT: 15µM*; KB-3-1 tox: inactive; TDP1 cell CPT: inconclusive; HT1080 IDH1KD tx: inconclusive
